From PubChem BioAssay
DT40 TDP1 no CPT: qHTS for Inhibitors of human tyrosyl-DNA phosphodiesterase 1 (TDP1): qHTS in cells in absence of CPT. DT40 Tdp1-/- hTDP1 cells, no CPT, ATP luminescence, 48 h. Potency, µM (top dose mostly 46.2 µM), for inactives: top-dose activity change, negative = growth inhibition, usual class: inhibitors. 420,000 tested, 15% active; also: potency is read from the fitted curve at half-maximal effect; nearly all actives have a fitted effect of over 55% in size
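Stably hTDP1-transfected Tdp1-null chicken DT40 cells were treated with library compounds minus camptothecin and grown for at least 48 hr at 37 °C, after which cellular ATP was quantified by luminescence.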
Gal4-VP16 FLuc: inhibits Gal4-VP16 luciferase reporter, ROR gamma counter-screen | Drosophila S2 Gal4-VP16 UAS-luciferase, luminescence, 20 h | 310,000 tested, 3.5% active | AID 2546 | Potency, µM (top dose mostly 53.6 µM), for inactives: at the highest dose activity, negative = inhibition, most hits filed as inhibitors;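 also: Gal4-VP16 expression switched on by copper sulfate through the metallothionein promoter; potency is read from the fitted curve at half-maximal effect; nearly all actives have a fitted effect of over 50% in size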
LDHA block: blocks human lactate dehydrogenase A | P00338 | purified LDHA, NADH/diaphorase-resazurin fluorescence; active compounds read low | activity change, % (values are at about 110 or 230 µM) | 480,000 tested, 0.15% active | AID 1347041; in the data active = activity change below about -30%; inconclusive = mostly about -25% to -30%;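 also: plate controls were DMSO wells for no effect and wells without enzyme for full effect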
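Human LDH5 at 2 nM final in Tris HCl pH 7.4 with 0.06 mM NADH and 0.2 mM pyruvate, reacted 5 minutes at room temperature. Remaining NADH coupled via diaphorase/resazurin; resorufin fluorescence read at 0 and 20 minutes, normalized to enzyme-free and DMSO wells.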
IL-1B inflam inh: inhibitors of inflammasome signaling (IL-1 beta secretion); activity change, % at 57.5 µM; 360,000 tested, 4.7% active; THP-1 LPS/ATP IL-1B secretion, AlphaLISA, 16 h; active compounds read low; in the data active = activity change below about -50%; inconclusive = mostly about -30% to -49%
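Secreted IL-1B measured by AlphaLISA bead assay after 16 h compound exposure of THP-1 cells; compounds (final up to 57.5 uM) added 1 h before LPS (250 ng/mL) and ATP (1.25 mM) stimulation; lower signal means less secretion.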
RORgamma inh: inhibitors of mouse ROR gamma transcriptional activity; P51450; Drosophila S2 Gal4-RORgamma UAS-luciferase reporter, 20 h; Potency, µM (series often up to 53.6 µM), for the others: at the top dose activity change, negative = inhibition, usual class: inhibitors; 310,000 tested, 5.4% active; also: potency is read from the fitted curve at half-maximal effect; nearly all actives have a fitted effect of over 60% in size
Target sequence (P51450 whole entry, looked up, the tested form may be a part): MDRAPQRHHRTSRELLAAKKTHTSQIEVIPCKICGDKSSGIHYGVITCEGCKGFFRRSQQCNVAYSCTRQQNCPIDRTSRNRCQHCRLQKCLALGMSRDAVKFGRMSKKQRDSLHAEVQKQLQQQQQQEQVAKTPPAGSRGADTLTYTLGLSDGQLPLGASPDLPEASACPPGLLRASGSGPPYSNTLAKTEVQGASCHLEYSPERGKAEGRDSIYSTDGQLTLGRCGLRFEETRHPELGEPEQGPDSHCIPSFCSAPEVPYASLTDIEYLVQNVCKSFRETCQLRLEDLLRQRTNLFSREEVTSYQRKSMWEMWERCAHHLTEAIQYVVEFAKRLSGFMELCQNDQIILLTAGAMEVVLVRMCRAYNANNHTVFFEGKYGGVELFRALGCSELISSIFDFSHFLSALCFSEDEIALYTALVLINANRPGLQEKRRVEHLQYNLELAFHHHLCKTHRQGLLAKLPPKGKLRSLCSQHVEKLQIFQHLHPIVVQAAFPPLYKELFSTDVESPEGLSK
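Drosophila S2 cells stably expressing Gal4-DBD/mouse RORγ fusion under metallothionein promoter plus UAS-luciferase; compound 1 h, then 700 uM CuSO4 induction for 20 h at ambient temperature; inhibition read as reduced luminescence.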
DT40 TDP1 CPT: DT40-hTDP1 cell growth loss with CPT. chicken DT40 Tdp1-/-;hTDP1 cells + 20 nM CPT, ATP luminescence, 48 h. Potency, µM (titrated, usually from 46.2 µM), for inactives: at the highest dose activity change, negative = growth inhibition, usual class: inhibitors. 420,000 tested, 12% active. AID 686979; also: potency is read from the fitted curve at half-maximal effect; nearly all actives have a fitted effect of over 55% in size
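Chicken DT40 Tdp1-/- cells complemented with human TDP1, 400 cells/well, exposed to compounds plus 20 nM camptothecin for at least 48 h at 37 C; viability read as ATP content by CellTiter-Glo luminescence.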
Active calls of the source: *; ? = inconclusive; . = not tested or not shown; [ ] = another dose, or the depositor's remark. Only some compounds are listed: those with a hit (about 18% of all), similar ones and a draw of the others. Unless noted, calls follow the shape of the dose curve; as a rule, active = well fitted curve in the direction sought with a large enough effect; inconclusive = small, poorly fitted or top-dose-only effect, or another doubt; inactive = no such curve, though single readings can be large; an effect the other way counts as inactive or inconclusive. Unless noted, % is scaled to controls: 0 for no effect and ±100 for the full control effect.

SMILES	DT40 TDP1 no CPT	Gal4-VP16 FLuc	LDHA block	IL-1B inflam inh	RORgamma inh	DT40 TDP1 CPT
Cc1ccc2nc(C)c(C(=O)N(C)CCOc3ccccc3F)cc2c1	.	.	3	.	.	.
C/C(CC(C)(C)C1CCCCC1)=N\NC(N)=S	3.3µM*	2.8µM*	-5	-102*	0.89µM*	4.1µM*
CCCOc1ccc(Cl)cc1/C=C1/C(=O)ON=C1C	?	1%	-2	4	-2%	29µM*
CCCS(=O)(=O)NCCc1sc2nc(-c3ccc(F)cc3)nn2c1C	15µM*	.	0	.	.	21µM*
Fc1ccc(/C=N/Nc2ccc3ccccc3c2)c(F)c1	.	.	24	.	.	.
COc1cccc(-c2cc3nc(NCCN4CCCC4)n(C)c(=O)c3s2)c1	23µM*	.	0	?	.	?
CCn1c(CNC(C)c2ccc(F)cc2)nc2cc(S(=O)(=O)N3CCCCC3)ccc21 (stereo not drawn)	.	.	6	.	.	.
CCOc1ccc(S(=O)(=O)Nc2ccc3c(c2)c(C(C)=O)c(C)n3S(=O)(=O)c2ccc(OCC)cc2)cc1	5.2µM*	.	-11	.	.	21µM*
CC(c1cc2ccccc2o1)N(C)Cc1nc(-c2ccc(F)cc2)no1 (stereo not drawn)	.	.	2	.	.	.
O=C(/C=C/c1cccc([N+](=O)[O-])c1)c1cccs1	2.3µM*	?	-9	-88*	?	3.7µM*
O=C(COC(=O)c1ccc(-c2ccc([N+](=O)[O-])cc2)o1)NC(=O)NC12CC3CC(CC(C3)C1)C2	13µM*	-1%	7	-24	?	16µM*
COc1ccc2c(CNC3CCCC3)c(C(=O)O)n(Cc3ccccc3C)c2c1	?	.	0	.	.	?
CCn1c(=NC(=O)CS(=O)(=O)c2ccc(F)cc2)sc2cccc(OC)c21	18µM*	.	-11	-13	.	15µM*
CCc1[nH]nc(C(=O)N2CCCC(C(=O)c3cccc(OC(C)C)c3)C2)c1C (stereo not drawn)	16µM*	0%	1	?	?	?
Cn1c2ccccc2c2nnc(SCCN3CCOCC3)nc21	-18%	17%	1	7	16%	?
CSc1ccccc1C(=O)Nc1nc2ccccc2c(=O)[nH]1	-21%	?	0	-2	44%	-30%
COc1cccc(C(=O)/C=C/Nc2ccc(S(=O)(=O)Nc3ccc(C(C)=O)cc3)cc2)c1	16µM*	-18%	-12	0	?	?
COc1ccc(N2CN(CCN3CCOCC3)Cn3c2nc(C)c(C)c3=O)cc1	.	.	1	.	.	.
CCCNC(=O)c1cccc2c(=O)c(C)c(-c3ccccc3)oc12	.	.	6	.	.	.
COc1cccc(NC(=O)CN(C)C(=O)c2cn(-c3ccccc3)nc2-c2cccnc2)c1	?	.	1	0	.	?
CCC(C)(C)C1CCc2[nH]nc(C(=O)N/N=C(\C)c3ccco3)c2C1 (stereo not drawn)	?	?	-6	-87*	?	?
CC(C)(C)n1[nH]c2c3c(ccc2c1=O)C(=O)c1ccccc1C3=O	7.3µM*	-19%	16	0	?	8.2µM*
COc1ccc(OC)c(CNC(=O)c2cc3c(-c4ccc(OC)c(OC)c4)nn(C)c3s2)c1	8.2µM*	.	-3	.	.	?
NC(=O)CC(NC(=O)c1ccccc1)c1ccc(N2CCC(N3CCCC3)CC2)c([N+](=O)[O-])c1 (stereo not drawn)	0%	1%	-5	19	-6%	-18%
Cc1nc2ccc(C(=O)NCc3ccccn3)cc2nc1C	.	.	2	.	.	.
SMILES	DT40 TDP1 no CPT	Gal4-VP16 FLuc	LDHA block	IL-1B inflam inh	RORgamma inh	DT40 TDP1 CPT
COc1ccc(OC)c(NC(=O)Cn2cccc(-c3nc(-c4ccc(OC)c(OC)c4)no3)c2=O)c1	.	.	5	.	.	.
Cc1ccc2c(c1)c1nc3ccccc3nc1n2CCN1CCOCC1	18µM*	-16%	0	-58*	-7%	?
CCN(CC(=O)Nc1ccc(Br)c(C)c1)CC(=O)NC(C)C	15µM*	5%	-13	-3	19%	?
Cc1nn(CC(=O)NC(C)(C)C)c(C)c1S(=O)(=O)N1CCCC(C(=O)N2CCCCC2)C1 (stereo not drawn)	.	.	2	.	.	.
CN(C)CCNc1ccc2nnn3c4ccc(O)cc4c(=O)c1c23	0.18µM*	.	7	-53*	.	0.18µM*
COc1ccc(-c2coc3cc(OCc4ccccc4C)ccc3c2=O)cc1	.	.	0	.	.	.
Cc1cccc(NCC(=O)NNC(=S)Nc2ccccc2)c1	0%	?	-7	-6	11µM*	8%
OC(COCc1ccc(Cl)cc1)CN1CCN(CC(O)COCc2ccc(Cl)cc2)CC1 (stereo not drawn)	15µM*	-4%	5	?	-8%	18µM*
CC(C)CC(=O)Nc1nonc1-c1ccc(Br)cc1	.	.	-2	.	.	.
O=C(CCc1nc(CSc2n[nH]c(-c3ccc(Cl)cc3)n2)no1)Nc1ccc2ccccc2c1	.	.	3	.	.	.
COc1ccc(OC)c(NC(=O)c2c(NCc3cccs3)sc3c2CCCC3)c1	?	.	10	.	.	?
C=CCn1cnc2c(c1=O)c1nc3ccccc3nc1n2/N=C/c1cc(OC)c(OC)c(OC)c1	3.3µM*	-23%	-3	-5	0%[10 µM]	4.1µM*
CC(C)OC(=O)C1=C2SCC(=O)N2C(N)=C(C#N)C1	0%	-7%	2	16	13µM*	-18%
CCCCCCCCCCCCCCCC[n+]1ccc(/C=C/c2c[nH]c3ccccc23)c2ccccc21	14µM*	.	.	.	.	5µM*
COC(=O)c1c(NC(=O)C2COc3ccccc3O2)sc2c1CCN(C(C)=O)C2 (stereo not drawn)	?	-3%	3	14	-2%	12µM*
O=C(Nc1cnc2ccccc2c1)c1ccc(Cl)cc1Cl	.	.	4	.	.	.
CC(=O)c1ccc(NCC(=O)N2N=C(c3ccc(C)o3)CC2c2cccs2)cc1 (stereo not drawn)	.	.	-15	.	.	.
Nc1nnnn1/N=C/c1ccc(N2CCCCC2)c([N+](=O)[O-])c1	13µM*	-26%	-8	-7	?	21µM*
O=S(=O)(/N=C(/Sc1ccccc1)c1ccccc1)c1ccccc1	15µM*	4%	-10	-104*	-18%	8.2µM*
CCOc1ccc(/C=C/C(O)=C2/C(=O)NC3(C)CC2c2ccccc2O3)cc1OC (stereo not drawn)	3.7µM*	?	-4	-20	-37%	5.2µM*
O=C(NNC(=O)c1cc(-c2ccc(Cl)c(Cl)c2)nc2ccccc12)Nc1ccccc1	?	?	-4	?	45%	15µM*
CCc1nnc(NC(=O)c2ccc(S(=O)(=O)N3CCCc4ccccc43)cc2)o1	11µM*	0.56µM*	-1	56	0.35µM*	?
COc1cc(/C=C/C(=O)OCC(=O)NC(=O)NC(C)C)cc(S(=O)(=O)N2CCc3ccccc32)c1OC	21µM*	3%	-9	?	-13%	?
Cc1cc(N)nc(SC(C)C(=O)c2ccc(F)cc2)n1 (stereo not drawn)	.	.	9	.	.	.
